Measurements published in PubChem BioAssay AID453 (PCMD, 2006).
About 75 (0.1%) of roughly 63,000 compounds were called active. This is one part of a sample in which actives are shown more often than they occur. Values without a mark were called inactive. Cut-off read from the data, not from the text of the source: active = inhibition above about 21%; inactive = the rest.

target: Cathepsin B (Homo sapiens) (UniProt P07858); assay: human cathepsin B inhibitors, primary screen, biochemical, fluorogenic substrate (AID 453); details: purified cathepsin B, fluorescence, stronger effect = higher value,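 tested at 10 µM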;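 note: 0% = enzyme with no compound and 100% = no enzyme blank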

| SMILES | inhibition |
| --- | --- |
| O=C(CN1CCOCC1)Nc1ccc(NC(=O)CN2CCOCC2)c(Cl)c1 | 1.81% |
| CCOC(=O)c1c(NC(=O)CSc2nnc(Cc3csc(N)n3)n2C)sc(C)c1C | 1.53% |
| CCCCSc1nc2c(c(=O)n1CC)SC(C)C2 (stereo unspecified) | -3.44% |
| C=CCOc1nc2c(c(=O)n(C)c(=O)n2C)n1Cc1ccc(Cl)cc1Cl | 0.74% |
| COc1ccc(C(=O)Nc2ccc3c(c2)OCO3)cc1OC | 1.65% |
| C=CCOc1ccc(/C=N/n2cncn2)cc1OC | 1.3% |
| CCOC(=O)CCc1c(C)c2ccc(OCc3nn[nH]n3)c(C)c2oc1=O | 1.69% |
| Cc1ccc(-c2nn(-c3ccccc3)cc2CN(Cc2ccccc2)C(=O)CCC(=O)O)o1 | -3.71% |
| COc1ccccc1CNC(=O)CCCNS(=O)(=O)c1cccc2nsnc12 | 3.57% |
| CCCC(=O)N1CCc2[nH]c3ccccc3c2C1 | 0.39% |
| CCOC(=O)[C@H]1CCC[C@@H](NS(=O)(=O)c2ccc(NC(C)=O)cc2)C1 | 1.14% |
| C=C(Br)CN1CCN(CC(=C)Br)CC1 | 8.43% |
| COc1ccc(CCNC(=O)CSc2nnc(CNC(=O)c3cccs3)o2)cc1OC | 1.4% |
| Cc1ccccc1C(OCC(O)CN1CCCCC1CCO)c1ccccc1 (stereo unspecified) | 2.98% |
| CCOC(=O)N1CCN(CC(=O)n2c(C)c(C)c3ccccc32)CC1 | -1.09% |
| Cc1ccc(NC(=O)NCC(c2cccnc2)N2CCOCC2)cc1 (stereo unspecified) | -2.73% |
| Cc1cc2cc(CN(Cc3cccs3)Cc3nnnn3CC3CCCO3)c(=O)[nH]c2cc1C (stereo unspecified) | 4.13% |
| COc1ccc(-c2nnc(SCC(=O)c3ccco3)n2-c2ccccc2)cc1 | 0.87% |
| CCC(=O)c1ccc(OCC(O)CN2C(=O)NC(C)(C)C2=O)cc1 (stereo unspecified) | 2.56% |
| Nc1scc(-c2ccncc2)c1Cl | 3.27% |
| Cc1ccc(C(=O)NCC(=O)O)cc1S(=O)(=O)N1CCCCC1 | 6.73% |
| O=S(=O)(NCCOc1cccc2cccnc12)c1ccc(F)cc1 | -0.09% |
| C=CCNc1nc(C)nc(OC)n1 | 3.19% |
| COc1ccc(C)c(Cn2c(-c3nonc3N)nc3ccccc32)c1 | 45.2% (active) |

| SMILES | inhibition |
| --- | --- |
| CC(CCc1ccccc1)NC(=O)c1ccc(Br)o1 (stereo unspecified) | -4.56% |
| CCOc1ccc2[nH]c(=O)c(CN(CCCO)C(C)=O)cc2c1 | 2.29% |
| CC(C)OC(=O)C(C#N)c1nc2ccccc2nc1N1CCN(Cc2ccc3c(c2)OCO3)CC1 (stereo unspecified) | 0.39% |
| CCOC(=O)c1ccc(Nc2cc(C)nc3nc(C)nn23)cc1 | -3.59% |
| O=C(NCC(F)(F)F)Nc1nnc(C(F)(F)F)s1 | 2.4% |
| O=C(COC(=O)C12CC3CC(CC(C3)C1)C2)NCc1ccco1 | -3.05% |
| Cc1nc2c(-c3ccc(F)cc3)c(C)nn2c(C)c1CCC(=O)N1CCN(c2ccccn2)CC1 | -0.57% |
| NC(=O)CSc1c[nH]c2ccccc12 | 0.81% |
| Cc1cccc(-c2noc(-c3ccc(F)cc3)n2)c1 | 3.17% |
| CCCn1c(C(O)c2cc(OC)ccc2OC)nc2ccccc21 (stereo unspecified) | 5.72% |
| Cc1cccc(N2C(=O)SC(N(CC(=O)O)c3cccc(C)c3)C2=O)c1 (stereo unspecified) | 8.43% |
| N#Cc1c(N)n(CCOC(=O)c2ccc(Cl)cc2)c2nc3ccccc3nc12 | 0.87% |
| CCCc1nc2c3cnn(-c4cccc(Cl)c4)c3ncn2n1 | -2.64% |
| CC1CSc2nnc(CCc3ccccc3)n21 (stereo unspecified) | -1.7% |
| O=c1c(F)cn(C2CCCO2)c(=O)n1Cc1ccccc1Cl (stereo unspecified) | -1.02% |
| CC(=O)N(CN1C(=O)C2CC=CCC2C1=O)c1cccc(Cl)c1 (stereo unspecified) | -3.62% |
| O=C(CN(CC1CCCO1)C(=O)CNS(=O)(=O)c1ccccc1)NCc1ccccc1 (stereo unspecified) | 6.19% |
| Cn1c(=O)c2c(nc(Br)n2CCSc2nc3ccccc3o2)n(C)c1=O | -0.32% |
| C/C(=C(\C#N)C(=O)NCCCN1CCOCC1)N(C)C | 2.66% |
| Cc1cc(N=CC2=C(O)CCCC2=O)no1 | -1.03% |
| CCCCNc1nc2c(c(=O)n(C)c(=O)n2C)n1Cc1cccc(OC)c1 | 0.69% |
| COCCn1c(-c2ccc(OC)c(OC)c2)nc2ccccc21 | 4.56% |
| Cc1ccc(F)cc1NC(=O)Cc1nn(C)c(=O)c2ccccc12 | 2.55% |
| O=c1oc2c(CN3CCCCC3)c(O)ccc2c2c1CCCCC2 | -33.1% |

| SMILES | inhibition |
| --- | --- |
| Cc1onc(-c2ccccc2)c1C(=O)N1CCOCC1 | 6.53% |
| Cc1ccc(-n2c(Cc3cccs3)nnc2SCC(=O)OC(C)C)cc1 | 11.1% |
| OCc1nc(CO)n(Cc2ccccc2)n1 | 5.1% |
| CCCOc1ccc(C2C(C(=O)c3ccc(C)o3)=C(O)C(=O)N2CCCn2ccnc2)cc1 (stereo unspecified) | 2.38% |
| Cc1ccc2oc(=O)c3cnn(CC(=O)N4CCN(c5ccccn5)CC4)c3c2c1 | 3.28% |
| COc1ccc(-c2cc(C(=O)NC(C(=O)O)C(C)C)c(C)o2)cc1OC (stereo unspecified) | 5.71% |
| CC1(C)CC(=O)C(C2=NC(C)(C)Cc3ccccc32)=C(O)C1 | 0.19% |
| COc1c(O)cccc1-c1nnn(CCC(=O)OCC(=O)c2ccccc2)n1 | 0.08% |
| Cc1ccccc1-c1ccc(Nc2ccc(C(=O)N3CCOCC3)cc2)nn1 | 6.18% |
| CC(C)(C)Oc1ncc(Br)c(OC(C)(C)C)n1 | -1.01% |
| CCCCOC(=O)c1[nH]c(C)c(C(=O)OC)c1C | 4.33% |
| Cc1nnc(SCC(=O)N(C(C)C)C(C)C)nc1C | 3.33% |
| COc1ccccc1-c1nnc(SCC(=O)N2CC(C)CC(C)C2)o1 (stereo unspecified) | -0.15% |
| O=C(NCc1ccccn1)c1cnc2sccn2c1=O | -2.74% |
| O=C1N=C(N2CCOCC2)CS1 | 3.2% |
| COc1ccc(N2C(=O)C3CCCN3C2c2cccs2)cc1 (stereo unspecified) | 2.37% |
| CCCSC1=C(C#N)C(c2ccccc2C)C(C(=O)OC)C(=O)N1 (stereo unspecified) | -3.07% |
| CCOc1cccc(-c2nn3c(-c4ccccn4)nnc3s2)c1 | 0.42% |
| N#Cc1ccccc1-n1c(N)c(C(=O)N2CCCC2)sc1=S | 4.81% |
| O=CN1CCN(C2CC(=O)N(c3ccc4c(c3)OCO4)C2=O)CC1 (stereo unspecified) | -5.45% |
| CCCOc1ccc(/C(O)=C2/C(=O)C(=O)N(CCN(C)C)C2c2ccc(OC)c(OC)c2)cc1 (stereo unspecified) | 0.77% |
| c1ccc(-n2ncc3c2ncn2c(CSc4nc5ccccc5s4)nnc32)cc1 | -2% |
| CCCC(=O)N1c2ccc(-c3csc(N)n3)cc2CC1C (stereo unspecified) | 1.69% |
| CCn1c(COc2ccccc2)nnc1SCC(=O)Nc1ccc2c(c1)OCCO2 | 1.14% |

| SMILES | inhibition |
| --- | --- |
| CCCCC(CCC(=O)Nc1ccc(C(=O)OCC)cc1)C(=O)O (stereo unspecified) | -0.09% |
| CCOc1cc(C(=O)Nc2ncccn2)cc(OCC)c1OCC | -3.7% |
| Cc1ccc(NC(=O)C2CCCN(S(=O)(=O)c3c(C)noc3C)C2)c(C)c1 (stereo unspecified) | -0.58% |
| Cc1ccccc1C(=O)Nc1cccc(-c2nnc(SCC(=O)O)n2C)c1 | 0.46% |
| CSc1nsc(SC)c1NC(=O)OC1CCCCC1 | 2.76% |
| CSc1ncccc1C(=O)OCC(=O)N1CCOCC1 | 4.46% |
| COc1ccc(CCNC(=O)CSc2nnc(-c3cccc(F)c3)o2)cc1OC | 1.18% |
| O=C(C1CCN(S(=O)(=O)c2cnc[nH]2)CC1)N1CCN(Cc2ccc3c(c2)OCO3)CC1 | 5.41% |
| COCCN(C(=O)CCC(=O)Nc1ccccn1)C(C(=O)NCCC(C)C)c1ccc(OC)cc1 (stereo unspecified) | -1.72% |
| O=c1[nH]c(=O)n(Cc2ccco2)c2c1C(C(F)(F)F)(C(F)(F)F)N=C(c1ccco1)N2 | 3.15% |
| CCOC(=O)N1CCN(C(=O)C2CCCN(c3ncnc4c3sc3cccc(F)c34)C2)CC1 (stereo unspecified) | -3.56% |
| C=C(C)CSc1nc(N)c2c3c(sc2n1)CCC3 | -1.31% |
| C=CCn1c(C2CC(=O)N(c3ccc(C)cc3)C2)nc2ccccc21 (stereo unspecified) | -1.25% |
| COc1ccc(Cc2nnnn2CC(=O)O)cc1 | -2.08% |
| O=C(CSc1nnnn1C1CCCC1)Nc1ccc2c(c1)OCCO2 | -2.88% |
| COc1ccc(CCN2C(=O)c3[nH]nc(-c4ccccc4O)c3C2c2ccc(C)cc2)cc1OC (stereo unspecified) | -1.75% |
| O=C(CN1CCN(c2ncc(C(F)(F)F)cc2Cl)CC1)Nc1ccc2c(c1)OCO2 | 10.7% |
| CC(C)(C)n1nnnc1C(c1cccs1)N(Cc1cccnc1)CC1CCCO1 (stereo unspecified) | 3.9% |
| CCc1nc(Nc2ccc3nccnc3c2)c2oc3ccccc3c2n1 | -2.31% |
| Cc1ccc(-n2c(N)c(C(=O)N3CCOCC3)sc2=S)c(C)c1 | -2.06% |
| CCOC(=O)c1c(NC(=O)CSc2nnc(CN3CCOCC3)n2C)sc2c1CCCC2 | -0.13% |
| CC(=O)C1=C(O)C(=O)N(c2ccc(S(N)(=O)=O)cc2)C1c1ccccc1F (stereo unspecified) | -1.52% |
| CCOc1ccccc1C(=O)NCc1ccco1 | -3.58% |
| COc1ccc2c(c1)C(C)=CC(C)(C)N2C(=O)CNCc1ccc2c(c1)OCO2 | 0.73% |
